CYP2C19 activ: human CYP2C19 activators, primary screen, biochemical, luminescence; Cytochrome P450 2C19 (Homo sapiens), P33261; recombinant CYP2C19, luciferin-H EGE luminescence; hits give high values; 0 = fully inhibited enzyme, 1 = untreated enzyme; activation factor at 5 µM; 96,000 tested, under 10 active; AID 1025, 2008;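 active = activation factor of at least 2 at 5 µM in the primary screen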;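 also: 0 = wells with 2.5 mM tranylcypromine and 1 = vehicle-only wells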
Target sequence (P33261 whole entry, looked up): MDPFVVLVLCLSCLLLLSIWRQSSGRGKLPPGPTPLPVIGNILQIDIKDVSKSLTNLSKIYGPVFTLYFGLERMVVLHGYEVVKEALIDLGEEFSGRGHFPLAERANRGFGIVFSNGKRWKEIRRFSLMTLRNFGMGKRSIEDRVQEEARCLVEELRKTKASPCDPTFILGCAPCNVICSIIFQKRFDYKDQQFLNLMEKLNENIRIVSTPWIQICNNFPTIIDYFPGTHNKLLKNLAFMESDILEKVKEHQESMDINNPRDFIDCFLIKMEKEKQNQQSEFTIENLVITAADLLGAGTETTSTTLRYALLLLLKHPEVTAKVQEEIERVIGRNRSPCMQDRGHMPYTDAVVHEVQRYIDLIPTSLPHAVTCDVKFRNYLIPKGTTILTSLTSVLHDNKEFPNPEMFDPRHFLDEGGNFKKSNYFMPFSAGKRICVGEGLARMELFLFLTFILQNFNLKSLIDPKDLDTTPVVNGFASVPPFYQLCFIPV
sEH activator: soluble epoxide hydrolase activators, primary screen, biochemical, human sEH; 0.04% of 91,000 active; activation, % at 2 µM; Bifunctional epoxide hydrolase 2 (Homo sapiens), P34913; AID 717, 2007; purified human sEH enzymatic activity, activator screen; in the data active = activation above about 37%
CYP2C19 inhib: blockers of cytochrome P450 2C19 activity – biochemical, luminescence, ADME assay, primary screen | CYP2C19 Supersomes, luciferin-H EGE luminescence, 30 min | AID 778, 2007 | P33261 | inhibition, % at 5 µM | 21% of 96,000 active;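 active = CYP2C19 inhibition above a set limit at 5 µM in the primary screen, cut at about 50% in these data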;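 also: plate controls were negative control wells for no effect and 2.5 mM tranylcypromine positive control for full effect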
sEH inh: soluble epoxide hydrolase inhibitors, primary screen, biochemical, human sEH. Bifunctional epoxide hydrolase 2 (Homo sapiens), P34913. recombinant human sEH enzymatic activity assay. inhibition, % at 2 µM. 0.34% of 91,000 active; in the data active = inhibition above about 80%
CYP2C9 act: human CYP2C9 activators, primary screen, biochemical, luminescence. Cytochrome P450 2C9 (Homo sapiens), P11712. recombinant CYP2C9, luciferin-H conversion; hits give high values; factor 1 = untreated enzyme, 0 = blocked. activation factor at 5 µM. 1.4% of 96,000 active. AID 1024, 2008;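 active = activation factor of 2 or more for CYP2C9 at a 5 µM dose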;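 also: 0 = sulfaphenazole-blocked wells and 1 = vehicle-only wells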
CYP2C9 inhib: blockers of cytochrome P450 2C9 activity – biochemical, luminescence, ADME assay, primary screen; AID 777, 2007; 20% of 96,000 active; inhibition, % at 5 µM; CYP2C9 Supersomes, luciferin-H conversion;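 active = blocking of liver enzyme CYP2C9 beyond about 50% at 5 µM, limit read from the data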
* = called active by the depositor; x = no result shown. Shown are actives, neighbours in structure and some others; about 27% of the full set was active somewhere.

SMILES	CYP2C19 activ	sEH activator	CYP2C19 inhib	sEH inh	CYP2C9 act	CYP2C9 inhib
COc1ccc(S(=O)(=O)NN=C2CCCC2)cc1	0.7	-0.1	32.4	-1.6	1.1	-6.4
Cc1nnc(NC(=O)CSC2CCCCC2)s1	0.7	x	27.1	x	0.8	18.2
OCCN(Cc1ccccc1)Cc1ccc(Cl)cc1Cl	0	10.6	95.2*	-10.7	0.4	57.0*
CN(C)CC1CCCCC1C1(O)c2ccccc2CSc2sccc21 (stereo unspecified)	x	10.7	x	-11.1	x	x
Clc1ccc(-c2nnc(SCc3ccon3)o2)c(Cl)c1	0	-12.4	96.7*	15.4	0.4	61.9*
CC1CCCCN1CCNC(=O)c1cnn2ccccc12 (stereo unspecified)	1.1	x	-8.6	x	0.7	28.1
COc1ccccc1NC(=O)COC(=O)c1ccc(S(=O)(=O)NCc2ccco2)cc1	0.9	-5.2	6.7	4.7	0.2	82.4*
COc1ccc(C(C)(C)C)cc1S(=O)(=O)N1CCN(C)CC1	0.8	8.8	22.7	-3.3	2*	-96.6
CCOc1cc(CNC2CCCC2)cc(Cl)c1OCc1ccc(F)cc1	0.1	1.1	95.0*	1.6	0.6	36.9
COc1ccc(-c2nc(C)ncc2-c2csc(C)n2)c(O)c1	0.5	-0.1	54.3*	0.0	0.9	11.3
CCC(C)NC(=O)CSc1nc2ccc(N3CCOCC3)cc2c(=O)n1CCc1ccccc1 (stereo unspecified)	1	x	1.4	x	0.9	5.1
O=C(COc1ccc(-c2nnc(N3CCCCC3)c3ccccc23)cc1)N1CCCCC1	x	-8.4	x	11.4	x	x
CC(C)OC(=O)Cn1cnc2ccc(Br)cc2c1=O	0.3	6.9	68.1*	-3.7	0.6	38.3
CCOCCCn1c(=S)[nH]c2cc3c(cc2c1=O)OCO3	0.3	x	67.6*	x	0.5	47.5
Cc1nc(CS(=O)(=O)c2ccccc2)cc(N2CCOCC2)n1	0.8	2.6	18.1	-3.4	0.7	29.6
O=C(Nc1ncnc2sc3c(c12)CCCCC3)c1ccccc1	0.5	6.8	51.3*	-8.0	0.8	16.7
Cc1ccc(-c2csc3ncnc(OCC(=O)NC(=O)NCc4ccco4)c23)cc1	0.5	x	50.2*	x	0.5	48.7
O=C(O)CCNS(=O)(=O)c1ccc(Oc2ccccc2)cc1	1	-3.0	0.1	2.3	0.9	12.5
Cc1ccc(C23CC4CC(CC(NC(=O)N5CCN(C)CC5)(C4)C2)C3)cc1	0.6	0.5	36.3	4.6	0.7	29.9
COc1ccc([N+](=O)[O-])cc1NCc1ccccc1C	0.3	5.4	67.8*	-7.6	0.3	68.8*
CCOC(=O)C1CCN(C(=S)Nc2cc(OC)c(OC)cc2C(=O)OC)CC1	0	-2.9	99.6*	0.3	0.8	17.9
CCCN1C2CCCC1CC(NC(=O)c1cc(OC)c(OC)c(OC)c1)C2 (stereo unspecified)	1	3.3	1.9	-6.3	1	0.3
CCOc1cc(/C=C2\N=C(SC)SC2=O)cc([N+](=O)[O-])c1OC(C)=O	1	9.7	-2.3	-9.4	0.3	71.4*
CCOC(=O)c1cnc(SC)nc1Nc1cccc2ccccc12	x	6.7	x	-6.1	x	x
COc1ccc(S(=O)(=O)N2CCSC2c2ccc(N)cc2)cc1 (stereo unspecified)	0	4.6	97.0*	-3.9	0.6	36.3
SMILES	CYP2C19 activ	sEH activator	CYP2C19 inhib	sEH inh	CYP2C9 act	CYP2C9 inhib
CCC(C)C(NC(=O)C1CCC(C)CC1)C(=O)Nc1cc(OC)ccc1OC (stereo unspecified)	0.9	-5.5	12.1	3.2	0.3	69.0*
COc1ccc(CNC(=O)c2cnn3c(C(F)F)cc(C)nc23)cc1OC	0.4	x	56.7*	x	0.9	5.0
CCOC(=O)N1CCN(C(=O)C(CC(C)C)NS(=O)(=O)c2ccc3c(c2)oc(=O)n3C)CC1 (stereo unspecified)	0.8	-0.8	18.9	0.4	0.9	10.5
CCCC(c1nnnn1Cc1cccs1)N1CCN(c2ccc(OC)cc2)CC1 (stereo unspecified)	0.6	6.1	41.6	-3.9	0.6	35.3
CN(Cc1ccc(OC(F)F)cc1)C(=O)c1ccc2nccnc2c1	0.6	x	37.8	x	1	2.7
Cc1cccc(S(=O)(=O)Nc2cccc3c2C(=O)c2ccccc2-3)c1	1	-0.8	-1.4	3.1	0.4	58.6*
Cc1ccc(-c2nnc(SCC(=O)NCC3CCCO3)n2C)cc1 (stereo unspecified)	1.1	3.5	-6.0	-0.8	1	2.2
CCn1c2ccccc2c2cc(N=C3SC(CC(=O)Nc4ccccc4OC)C(=O)N3C)ccc21 (stereo unspecified)	0.6	14.4	37.5	-12.4	0.1	87.1*
O=C(CCCc1nc2ccccc2s1)N1CCN(S(=O)(=O)c2cccs2)CC1	0.7	-5.9	30.6	5.4	0.5	49.9
COC(=O)CSCC(=O)Nc1cc2c(cc1C(C)=O)OCO2	0.9	-11.1	10.6	10.7	1	2.1
CCCCNc1nc(-c2ccccc2)nc(-n2ccnc2)n1	0.1	8.8	85.7*	-13.6	0.1	85.2*
O=C(NCC(=O)N(Cc1ccco1)C(C(=O)NC1CCCC1)c1cccnc1)c1ccco1 (stereo unspecified)	x	3.7	x	1.9	x	x
CC(=O)C1=C(O)C(=O)N(c2nccs2)C1c1ccc(Br)cc1 (stereo unspecified)	0.9	-6.0	14.7	2.6	0.4	56.8*
CCOC(=O)c1cnc2ccc(OCC)cc2c1N1CCN(c2ccccc2OC)CC1	0.2	-4.9	76.8*	7.8	0.1	94.0*
Cc1[nH]c(=S)n(CC2CCCO2)c1C (stereo unspecified)	x	8.4	x	-7.2	x	x
CCCN1Cc2cccc(C(=O)Nc3ccc4c(c3)OCCO4)c2C1=O	0.2	-13.1	80.9*	13.7	0.1	92.0*
CCCN1Cc2cccc(C(=O)Nc3ccc(C)cc3)c2C1=O	1	17.9	0.3	-17.6	0.9	13.9
OC(COc1ccc2ccccc2c1)Cn1ccnc1 (stereo unspecified)	0	2.0	100.0*	-3.5	0	97.8*
COc1ccccc1N1CCN(c2nc(C)nc3c2oc2ccccc23)CC1	0.7	5.8	32.4	-7.8	0.7	26.4
C=C1c2ccccc2NC(=O)N1c1ccc(C)cc1	0.7	-1.7	25.5	2.4	0.7	29.8
Cc1ccc(CCN2CC(C(=O)NCCCN3CCN(C)CC3)CC2=O)cc1 (stereo unspecified)	1	3.1	1.1	-4.4	0.9	7.0

Screening results (PubChem BioAssay)
